ALR inh: blocks human ALR sulfhydryl oxidase activity; hit rate 3.8% among 290,000; inhibition, % (no concentration beside the values); AID 485317; P55789; purified ALR, DTT oxidation, H2O2 HRP-luminol luminescence;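 active = mean replicate inhibition above about 79%, with every replicate also reaching it, limit read from the data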
Target sequence (P55789 whole entry, looked up): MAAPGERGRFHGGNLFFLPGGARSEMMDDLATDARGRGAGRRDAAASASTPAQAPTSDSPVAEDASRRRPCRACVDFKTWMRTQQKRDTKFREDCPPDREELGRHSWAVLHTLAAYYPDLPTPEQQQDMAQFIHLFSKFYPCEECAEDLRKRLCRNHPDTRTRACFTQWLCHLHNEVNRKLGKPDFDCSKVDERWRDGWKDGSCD
Granule exo inh: lytic granule exocytosis inhibition. TALL-104 LAMP-1 surface exposure, flow cytometry; cells stimulated with thapsigargin and PMA. inhibition, % at 10 µM. hit rate 0.66% among 360,000;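 active = inhibition above about 55%, limit read from the data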
SMARCA2 act: increases SMARCA2 function in MMTV reporter cells | MG213 cells, MMTV-luciferase reporter, dexamethasone, overnight | activation, % at 9.1 µM | hit rate 1% among 370,000; in the data active = activation above about 7.8%
M18AAP inhibitor: blocks P. falciparum M18 aspartyl aminopeptidase; AID 1822; hit rate 1.2% among 290,000; recombinant PfM18AAP, H-Glu-NHMec fluorogenic cleavage; inhibition, % at 7.35 µM;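 active = inhibition above the campaign mean inhibition over all tested compounds plus 3 SD, cut at about 28% in these data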
MIN6 prolif: inducers of beta-cell replication in MIN6 cells; MIN6 cells proliferation, ATPlite luminescence, 48 h; cells starved in 0.2% serum; 100% = growth in 10% serum; proliferation, % at 10 µM; hit rate 0.29% among 330,000; AID 2380;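 active = compounds whose signal lies at least 3.5 SD above the mean of all wells on their plate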
JMJD2C inh: inhibitors of human GASC-1 (JMJD2C) demethylase; Q9H3R0; GST-JMJD2C(1-420) H3K9me3 demethylation, DELFIA europium; inhibition, % at 2.35 µM; hit rate 0.069% among 330,000;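 active = more than half of a compound's replicate wells show inhibition beyond 50%, single wells judged on their own value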;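 also: signal counts dimethyl H3K9 product captured on neutravidin plate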
Target sequence (Q9H3R0 1-420 limits assumed): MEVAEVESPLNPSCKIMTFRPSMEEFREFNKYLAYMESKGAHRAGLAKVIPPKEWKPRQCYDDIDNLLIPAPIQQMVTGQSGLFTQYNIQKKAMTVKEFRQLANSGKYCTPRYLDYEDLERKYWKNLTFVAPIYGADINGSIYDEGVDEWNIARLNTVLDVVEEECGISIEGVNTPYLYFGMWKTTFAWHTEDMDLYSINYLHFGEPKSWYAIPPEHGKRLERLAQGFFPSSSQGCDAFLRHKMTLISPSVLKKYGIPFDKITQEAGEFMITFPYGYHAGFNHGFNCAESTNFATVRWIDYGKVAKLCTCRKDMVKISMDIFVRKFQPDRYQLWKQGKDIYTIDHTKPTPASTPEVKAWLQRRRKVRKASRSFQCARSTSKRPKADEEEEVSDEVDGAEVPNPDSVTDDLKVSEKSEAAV
A number is an active result; . = inactive; / = no result shown. The list is not random: actives were taken first. Their share in the collection is about 5.4%.

SMILES | ALR inh | Granule exo inh | SMARCA2 act | M18AAP inhibitor | MIN6 prolif | JMJD2C inh
COC(=O)C1=C(C)N(Cc2ccc(Cl)cc2)C(=S)NC1c1ccc(Br)cc1 (configuration not stated) | / | / | . | / | / | /
Cc1ccc(NC(=S)NNC(=O)Cn2nc([N+](=O)[O-])cc2C)cc1 | 85 | . | / | . | . | .
Cc1cc(=O)[nH]c(SCC(=O)Nc2ccc(F)c(F)c2)n1 | / | / | . | / | / | /
O=C(CSc1c2c(nc3ccccc13)CCCC2)NCc1ccco1 | 98 | . | . | . | . | .
Cc1ccc(NC(=O)C2CCCN(S(=O)(=O)c3cnc[nH]3)C2)cc1C (configuration not stated) | 98 | . | . | . | . | .
Cc1ccc(/C=N/NC(=O)C(=O)N/N=C/c2ccc(C)o2)o1 | . | . | . | . | . | .
CC1(C)Cc2ccccc2-c2nnc(SCC(=O)N3CCN(c4ccccc4)CC3)n21 | 97 | . | . | . | . | .
CCOC(=O)c1c(NC(=O)CCc2ccc(CC)o2)sc(C)c1C | 97.5 | . | . | . | . | .
COc1cccc(Nc2ccccc2C(=O)O)c1 | 98.5 | . | . | . | . | .
N#Cc1c(-c2ccccc2)cc(-c2ccc(O)cc2)nc1N | 99 | . | . | . | . | .
C=CCN1C=C(C(=O)OCC)C(=O)CC1 | / | / | . | / | / | /
O=C(Nc1ccc(F)c(F)c1)C1CCCN(S(=O)(=O)c2cnc[nH]2)C1 (configuration not stated) | / | . | / | . | . | .
COc1ccc(/C=C/C(=O)OCC(=O)NC2CCCCCCC2)cc1 | . | . | . | / | . | .
O=C(C#Cc1cccc([N+](=O)[O-])c1)c1ccccc1 | . | 70.0 | / | . | . | .
CCCCN(c1ccccc1)c1ncnc2nc[nH]c12 | / | . | / | . | . | .
CCOC(=O)c1sc(NC(=O)Nc2ccc(F)cc2)nc1C | . | . | . | . | . | .
Cc1ccc(S(=O)(=O)Nc2ccc(Nc3nccn4c(-c5ccc6ccccc6c5)cnc34)cc2)cc1 | / | . | . | / | / | /
Cc1cc(F)ccc1NCc1ccccc1[N+](=O)[O-] | 98.7 | . | . | . | . | .
C[C@H]1CCCN1c1cccc2c1S(=O)(=O)N1CC[C@H](C1)O2 | / | / | . | / | / | /
Cc1cc(N2CCCC2)c(F)cc1/C=C\[N+](=O)[O-] | / | 74.4 | . | . | / | .
Cc1cc(N/C=C\c2nnnn2-c2ccccc2)no1 | . | . | . | . | . | .
COC(=O)[C@]12C[C@H](CC(=O)NCc3cccc(C(F)(F)F)c3)C(=O)N(Cc3ccc(Cl)cc3Cl)C1=C[C@H](C(C)(C)C)O[C@@H]2C | / | / | . | / | / | /
CCCc1cc(C(N)=O)c(NC(=O)c2ccoc2C)s1 | 98 | . | . | . | . | .
CCOc1cccc2sc(N(CCCN(C)C)C(=O)c3ccc(S(=O)(=O)N(C)Cc4ccccc4)cc3)nc12 | . | . | . | . | . | .
CCOC(=O)N1CCN(c2cc3[nH]c(=S)[nH]c3cc2F)CC1 | 90 | . | . | . | . | .
SMILES | ALR inh | Granule exo inh | SMARCA2 act | M18AAP inhibitor | MIN6 prolif | JMJD2C inh
CCC(=O)c1ccc2c(c1)N(CCCN(C)C)c1ccccc1S2 | 98.2 | . | . | / | . | .
O=C(Nc1cccc(F)c1)OC1CC2CC1[C@H]1CCCCN1[C@H]2Cc1ccccc1 (some centres not stated) | / | / | . | / | / | /
Cc1ccccc1CN1CCCCC(NC(=O)c2ccc(COc3ccccc3)cc2)C1=O (configuration not stated) | / | / | . | / | / | /
Cc1ccc(CSc2nnc(-c3cccs3)o2)cc1C | / | / | . | / | / | /
CN1Cc2nnn(Cc3ccccc3)c2-c2cc(N3CCCCC3)ccc2S1(=O)=O | / | / | . | / | / | /
Cc1csc2c(=O)sc(NC(=O)c3ccco3)nc12 | . | . | . | . | . | .
Cc1[nH]c2ccccc2c1CCNC(=O)c1ccc2nccnc2c1 | / | . | . | . | . | .
CCN(Cc1ccccc1)c1ccc(/C=N/N2CCOCC2)cc1 | 98 | . | . | . | . | .
O=Cc1cscc1[B-](F)(F)F | / | / | . | / | / | /
C=COC(=O)CSc1snc(SCC(=O)OC)c1C#N | 99 | . | . | . | . | .
CCNC(=O)C(C)Sc1ccc(Cl)cc1 (configuration not stated) | . | . | . | . | . | .
O=C(CCC(=O)N1CCOc2ccccc21)N1CCN(c2ccccc2)CC1 | 98.2 | . | . | . | . | .
Cn1c(SCC(=O)N/N=C/C=C\c2ccco2)nc2ccccc21 | 86 | . | . | . | . | .
CCOC(=O)c1c(NC(=O)CSc2ncn[nH]2)sc(C(=O)NC)c1C | . | . | . | . | . | .
COc1ccnc(N2CCN(c3ccccc3)CC2)c1C#N | 99 | . | . | . | . | .
COc1cccc(C(=O)Nc2nc(-c3ccc4c(c3)OCO4)cs2)c1 | . | . | . | . | . | .
Cc1ccc(O)c(Sc2cc(C)ccc2O)c1 | 99 | . | . | . | . | .
CCNc1nc(=S)nc(NC(C)C)[nH]1 | . | . | . | 30 | . | .
C/C(=N\Nc1nnc2c3ccccc3n(C)c2n1)c1ccc(C)o1 | . | . | . | . | . | .
CCOC(=O)c1oc2cc(O)ccc2c(=O)c1-c1ccccc1OC | . | . | . | . | . | .
O=C(NCCc1ccccc1)c1ccc2c(c1)N(Cc1ccccc1)C(=O)CS2=O (configuration not stated) | . | . | . | . | . | .
N#Cc1ccc(/C=C2\CC3(OC(=O)C4CCCC4)CCCN2C3)cc1 (configuration not stated) | / | / | . | / | / | /
COC(=O)CN(c1ccccc1)S(=O)(=O)c1ccccc1 | . | . | . | . | . | .
CCCCCCCCCCCCN1[C@@H](CC(=O)O)c2cc(F)ccc2S1(=O)=O | 98 | . | . | / | . | .
COC(=O)C1=C(C)N(C)C(=NCc2cc(OC)c(OC)c(OC)c2)NC1c1ccc(Cl)cc1 (configuration not stated) | / | / | . | / | / | /
SMILES | ALR inh | Granule exo inh | SMARCA2 act | M18AAP inhibitor | MIN6 prolif | JMJD2C inh
CC(C)C1CC(N(C)C)=CC(=S)N1 (configuration not stated) | / | / | . | / | / | /
CCN(CC)c1ccc(C2C(C(C)=O)C(=O)CC(C)(O)C2C(C)=O)cc1 (configuration not stated) | 99 | . | . | . | . | .
C=CCN1[C@H](C#N)[C@@H](c2ccc(C#Cc3ccccc3OC)cc2)[C@H]1CO | / | / | . | / | / | /
C=CCN1C(=O)C(CC(=O)O)S/C1=N/N=C/c1ccc(N(CC)CC)cc1 (configuration not stated) | 99 | . | . | / | . | .
Cc1cc(C)c(C(=O)N2CCCC(Nc3ccc(C)c(C)c3)C2)o1 (configuration not stated) | 99 | . | . | . | . | .
O=[N+]([O-])c1cc(CSC2=NCCN2)ccc1O | / | . | . | . | / | .
CC1CC(c2ccccc2)n2nc(NC(=O)c3ccco3)nc2N1 (configuration not stated) | . | . | . | . | . | .
Cc1nnc2sc(SCC(=O)Nc3nccs3)nn2c1=O | 99 | . | . | . | . | .
O=C(CSCC(=O)N1CCCc2ccccc21)Nc1nc(-c2ccccc2)cs1 | 99.6 | . | . | . | . | .
COc1cc(/C=C/CN2CCN(Cc3ccc(C)o3)C(CCO)C2)ccc1O (configuration not stated) | 97.6 | . | . | . | . | .
CC1(C(=O)NCc2ccccc2)CSCC(=O)N1Cc1cccs1 (configuration not stated) | / | . | . | / | / | /
